Results filed as inconclusive are left out. Where a call stands in place of a potency, no number is given. Active and inactive are the calls of the source. Calls follow the shape of the dose curve; as a rule, active = well fitted cell-killing curve with a large enough effect; inconclusive = small, poorly fitted or top-dose-only effect, or effect the other way; inactive = no such curve, though single readings can be large or run the other way.
Potency is read from the fitted curve at half-maximal effect.

The assay in a line: qHTS assay to identify small molecule inhibitors of chordoma cells - UCH-1 (AID 1259355). Also: nearly all actives have a fitted effect of over 55% in size. The note with it: UCH-1 chordoma viability, CellTiter-Glo, 48 h, combination, with auranofin plus four topoisomerase inhibitors; series mostly up to 46.1 µM. The source says: NIH Chemical Genomics Center [NCGC]
Chordoma is a rare and slow growing tumor that can occur anywhere along the spine, from the base of the skull to the tailbone. Current treatment options for chordoma is surgery and radiation therapy for those who are not candidates for surgery. But chordomas tend to return in the same location or surrounding areas of the original tumor after surgery and/or radiation. Chemotherapy can slow down the progression of the tumor. As chordoma is slow growing, the general cytotoxic agents that kill fast growing cells are ineffective, and some patients have been reported to respond to molecularly targeted drugs.
NCATS Pharmaceutical Collection (NPC) containing approximately 3000 clinically approved and investigational drugs were used to screen at 15 concentrations in a chordoma cell lines, UCH-1, to identify small molecule compounds that can inhibit chordoma cell growth.
NCGC Assay Protocol Summary:
Human chordoma cell line UCH-1 was dispensed at 800 per well in 4uL of culture medium into white solid bottom 1536-well plates (Corning Life Sciences, Corning, NY) using a Multidrop Combi (Thermo Scientific, Waltham, MA) dispenser. The assay plates were incubated at 37 C and 5% CO2 for an overnight, and then 23nL of compounds dissolved in DMSO and positive control were transferred using a Pintool station (Wako, San Diego, CA). Compound treatment was followed by the addition of 1uL of the combination compounds (1uM Auranofin, 500nM each of Camptothecin, Doxorubicin, Rubitecan, and Topotecan) and assay medium to each well of the assay plates using Flying Reagent Dispenser (FRD, Aurora Discovery, San Diego, CA). The assay plates were incubated at 37 C and 5% CO2 for 48hr. Then 5uL of CellTiter-Glo reagent (Promega Corporation, Madison, WI) was added to each well of the assay plates using FRD. After 30min incubation at room temperature, the luminescence signal was quantified using a ViewLux plate reader (PerkinElmer, Shelton, CT).
As for `C[N+](C)(C)CCCCCC[N+](C)(C)C`, the Potency result was “inactive”. The result for `C[N+]1(C)[C@@H]2CC(OC(=O)[C@H](CO)c3ccccc3)C[C@H]1[C@H]1O[C@@H]12` (stereo partly drawn) reads “inactive”. Under `O=C(O)c1cc(-c2ccccc2)nc2ccccc12` stands “inactive”; under `O=C(O)Cc1cccc2ccccc12`, “inactive”; under `CCCNC(=O)NS(=O)(=O)c1ccc(Cl)cc1`, “inactive”. The result for `CCN(CC)C(=O)c1ccc(O)c(OC)c1` reads “inactive”; that for `CCN1CCC[C@H]1CNC(=O)c1cc(S(N)(=O)=O)ccc1OC`, “inactive”. `CC[C@]1(O)C[C@@H]2CN(CCc3c([nH]c4ccccc34)[C@@](C(=O)OC)(c3cc4c(cc3OC)N(C)[C@H]3[C@@](O)(C(=O)OC)[C@H](OC(C)=O)[C@]5(CC)C=CCN6CC[C@]43[C@@H]65)C2)C1`: the Potency was 5.62 µM (active). The result for `CC(=O)CCCCn1c(=O)c2c(ncn2C)n(C)c1=O` reads “inactive”; that for `CC(=O)O[C@]1(C(C)=O)CC[C@H]2[C@@H]3C=C(Cl)C4=CC(=O)[C@@H]5C[C@@H]5[C@]4(C)[C@H]3CC[C@@]21C`, “inactive”; that for `CCn1cc(C(=O)O)c(=O)c2ccc(C)nc21`, “inactive”. Under `CCN(CC)CCOC(=O)c1ccc(N)cc1` stands “inactive”; under `O=c1[nH]cnc2c1ncn2[C@H]1CC[C@@H](CO)O1`, “inactive”. `CC(=O)N[C@@H](CS)C(=O)O`: the Potency result was “inactive”. As to `NCCS`, the Potency entry is “inactive”. Take `CN(C)CCC(c1ccccc1)c1ccccn1` (stereo not drawn): the Potency result was “inactive”. With `Cc1cccc(C)c1OCC(C)N` (stereo not drawn), the Potency result was “inactive”.

In the case of `Cc1cnc(C(=O)O)c[n+]1[O-]`, the Potency result was “inactive”.

Consider `CCCCC1C(=O)N(c2ccccc2)N(c2ccccc2)C1=O`, for which the Potency result is “inactive”.

On to `O=C1NC(=O)C(c2ccccc2)(c2ccccc2)N1`, for which the Potency result was “inactive”.

In the case of `CC(=O)c1ccc(S(=O)(=O)NC(=O)NC2CCCCC2)cc1`, the Potency entry is “inactive”. On to `Clc1ccc(Cn2c(CN3CCCC3)nc3ccccc32)cc1`, for which the Potency result is “inactive”. For the compound `NC(N)=Nc1nc(CSCC/C(N)=N/S(N)(=O)=O)cs1`, the Potency entry is “inactive”. The result for `OC[C@@H](O)[C@H](O)[C@H](O)[C@@H](O)CO` reads “inactive”; that for `CC(C)NCC(O)COc1cccc2[nH]ccc12` (stereo not drawn), “inactive”; that for `O=C(O)CCc1nc(-c2ccccc2)c(-c2ccccc2)o1`, “inactive”. The result for `O=C1NCC2(CCN(CCc3ccccc3)CC2)O1` reads “inactive”; that for `C[C@@H](O)[C@H]1C(=O)N2C(C(=O)O)=C(S[C@@H]3CN[C@H](C(=O)N(C)C)C3)[C@H](C)[C@H]12`, “inactive”.

Consider `COc1ccccc1N1CCN(CCCNc2cc(=O)n(C)c(=O)n2C)CC1`, for which the Potency result was “inactive”. In the case of `COC(=O)[C@@H]1[C@H]2C[C@H]3c4[nH]c5ccccc5c4CCN3C[C@@H]2CC[C@@H]1O`, the Potency result was “inactive”.

For the compound `CC1=C(/C=C/C(C)=C/C=C/C(C)=C/C(=O)Nc2ccc(O)cc2)C(C)(C)CCC1`, the Potency entry was “inactive”. Turning to `CCN(CC)CCNC(=O)c1ccc(N)cc1`, the Potency entry is “inactive”. On to `O=C(NCCN1CCOCC1)c1ccc(Cl)cc1`, for which the Potency result was “inactive”.

These data come from PubChem BioAssay (NCATS).
